Compound activity from PubChem BioAssay.
Compounds with a hit are over-represented: about 3% of the library has one in this group of screens.
Sm TGR inh = inhibitors of Schistosoma mansoni thioredoxin glutathione reductase | Q962Y6 | purified TGR, DTNB reduction, TNB absorbance 405 nm | Potency, µM (doses to about 114 µM), hits mostly inhibitors | 360,000 tested, 3% active | AID 485364; active = well fitted inhibition curve with a large enough effect; inconclusive = small, poorly fitted or top-dose-only effect; inactive = no such curve, though single readings can be large or run the other way; note: nearly all actives have a fitted effect of over 60% in size
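TGR 20 nM + NADPH 100 uM (dispensed conc.), cpd preinc 15 min RT; start with NADPH (500 uM addition) then DTNB (15 mM addition). Kinetic TNB absorbance, 405 nm filter. Four-parameter Hill fit across titration.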
SARS PLP yeast = inhibitors of SARS-CoV papain-like protease in yeast. S. cerevisiae expressing SARS-CoV PLpro, growth rescue. Potency, µM (series often up to 32.9 µM), usual class: activators. 330,000 tested, 0.19% active; calls by dose curve; note: nearly all actives have a fitted effect of over 55% in size
Large screens that a line does not name were inactive.

CCOC(=O)N1CCN(Cc2nc3cc(NC(=O)c4ccc([N+](=O)[O-])cc4)ccc3n2C(C)C)CC1	none (no result: SARS PLP yeast)
c1ccc(-c2nc3nc4ccccc4nc3n2CC2CCCO2)cc1 (stereo not drawn)	none
Cc1cc(=O)n(Cc2ccccc2Cl)c2c1c(C)nn2-c1ccccc1	none (no result: SARS PLP yeast)
N#Cc1ccc(/C=C/C(=O)c2cccnc2)cc1	Sm TGR inh 28µM
CCOC(=O)c1ccccc1NC(=O)c1nn(-c2ccc(C)cc2)c(=O)n(C)c1=O	none (no result: SARS PLP yeast)
Cc1ccc(S(=O)(=O)N(C)C)cc1NC(=S)Nc1ccc2cn[nH]c2c1	Sm TGR inh 17.8µM
COc1ccc(NC(=O)CCNC(=O)c2ccccc2Cl)cc1OC	none
COc1cc(NC(=O)CCc2c(C)nn(-c3ccc4nncn4n3)c2C)cc(OC)c1OC	none (no result: SARS PLP yeast)
CCC(C(=O)NC1CCCCC1)n1nc(C)c2sc3ccccc3c2c1=O (stereo not drawn)	none (no result: SARS PLP yeast)
Cc1ccc2nsnc2c1S(=O)(=O)Nc1cccc2nsnc12	Sm TGR inh 45µM
Clc1ccc2c(c1)-n1cc(-c3ccccc3)nc1CO2	none (no result: SARS PLP yeast)
O=S(=O)(c1ccccc1F)N(Cc1ccco1)Cc1nnc(-c2ccccc2Br)o1	Sm TGR inh 16µM
O=C(NCc1ccccc1)NC1COc2ccccc2C1 (stereo not drawn)	none (no result: SARS PLP yeast)
Cc1cc(NC(=O)CCc2ccc(-c3ccccc3)o2)no1	none
Cc1cc(NC(=O)Cn2c(=O)oc3cc(S(=O)(=O)N4CCCC4)ccc32)ccc1Br	none (no result: SARS PLP yeast)
Oc1ccc(N=Nc2ccccc2)o1	Sm TGR inh 3.2µM
Cc1ccccc1/C=C/C(=O)c1ccc([N+](=O)[O-])o1	Sm TGR inh 2µM
CCCCC(=O)NC(c1ccccc1Cl)c1ccc2cccnc2c1O (stereo not drawn)	SARS PLP yeast inconclusive
Cc1ccc(C(=O)N/C(=C\c2ccc(-c3ccccc3[N+](=O)[O-])o2)C(=O)NCCN(C)C)cc1	Sm TGR inh 1.4µM
Fc1ccccc1N1CCN(c2ncnc3onc(-c4ccc(Cl)cc4)c23)CC1	none (no result: SARS PLP yeast)
COc1cccc(-c2csc(NC3OC(=O)c4c3ccc(OC)c4OC)n2)c1 (stereo not drawn)	Sm TGR inh 40µM
CCn1c2ccccc2c2cc(N)ccc21	none
O=S(=O)(c1ccc(F)cc1)N1CCCN(Cc2c(F)cccc2F)CC1	none
O=C(COc1ccc(F)cc1)Nc1ccc(C(=O)OCc2cc(=O)n3nc(C4CC4)sc3n2)cc1	none (no result: SARS PLP yeast)
CCOC(=O)N1CCN(CC(O)COc2ccccc2C(C)C)CC1 (stereo not drawn)	none
CCNc1nc(NCC)nc(N/N=C/c2ccc(N(C)C)cc2)n1	none
COc1ccc(CNC(=O)C(C)N2C(=O)NC(c3ccccc3)(c3ccccc3)C2=O)cc1 (stereo not drawn)	none
COCc1cc(C)nc2sc(C(=O)Nc3ccc(OC(F)(F)F)cc3)c(N)c12	none (no result: SARS PLP yeast)
COC(=O)c1ccc(CSc2ccc3nnc(-c4ccc(OC)cc4)n3n2)o1	Sm TGR inh inconclusive
COc1ccc(N2C(=O)CSC23C(=O)N(CC(=O)NCCc2ccccc2)c2ccccc23)cc1 (stereo not drawn)	none (no result: SARS PLP yeast)
Cc1cc(C)cc(-n2c3nc4ccccc4nc3c3c(=O)n(Cc4ccco4)cnc32)c1	Sm TGR inh 16µM
COc1ccc(CCNC(=S)NC(=O)c2ccccc2)cc1C	Sm TGR inh 3.5µM
Cc1ccc(-n2nc(CO)c(C(=O)NC(C)CCCc3ccccc3)n2)cc1C (stereo not drawn)	none (no result: SARS PLP yeast)
N#Cc1nc(-c2ccco2)oc1NCc1cccnc1	Sm TGR inh 89.1µM
O=C(Cn1c(=O)n(-c2cccc(Cl)c2)c(=O)c2sc3ccccc3c21)N1CCCC1	none (no result: SARS PLP yeast)
COc1ccc(CN(C)CC2CCCN(CCc3ccc(F)cc3)C2)cc1OC (stereo not drawn)	none
CC(=O)c1ccc(NC(=O)CCc2c(C)nc3c(c2C)c(=O)n(C)c(=O)n3C)cc1	none (no result: SARS PLP yeast)
CCOc1ccc(CN(C(=O)/C=C/c2ccco2)C2CCS(=O)(=O)C2)cc1 (stereo not drawn)	Sm TGR inh 4.5µM
Fc1ccc(C(Nc2ccccn2)c2c[nH]c3ccccc23)cc1 (stereo not drawn)	Sm TGR inh 2.8µM
CCc1ccc(OCC(=O)Nc2cc(-c3nc4cc(C)ccc4o3)ccc2C)cc1	none (no result: SARS PLP yeast)
CCCCNC(=O)/C(=C\c1ccc([N+](=O)[O-])o1)NC(=O)c1ccccc1	Sm TGR inh 45µM
Cc1cc(C(=O)CN2CCCC2)c(C)n1-c1ccc(F)cc1	Sm TGR inh 45µM
CSCCC(NS(=O)(=O)c1ccc2c(c1)oc(=O)n2C)C(=O)Nc1ccc(Cl)cc1 (stereo not drawn)	none (no result: SARS PLP yeast)
CCOc1ccccc1NC(=O)c1ccc2c(Cl)c3c(nc2c1)CCCC3	none (no result: SARS PLP yeast)
COc1ccc(CNc2nc(-c3ccco3)nn2S(=O)(=O)c2ccc3ccccc3c2)cc1OC	none (no result: SARS PLP yeast)
Cc1ccc(S(=O)(=O)CCC(=O)OCC(=O)c2cc(C)ccc2C)cc1	none
CN(Cc1cccnc1)C(=O)CC1C(=O)NCCN1CC(c1ccccc1)c1ccccc1 (stereo not drawn)	Sm TGR inh inconclusive
CCOc1ccc2nc(NC(=O)c3cc(=O)c4ccc(C)cc4o3)sc2c1	none (no result: SARS PLP yeast)
